Compounds with a hit are over-represented: about 10% of the library has one in this group of screens.
MCF10A rereplic – DNA re-replication induction in MCF 10a cells | MCF 10A DNA re-replication, Hoechst nuclear intensity, 48 h | Potency, µM (series often up to 46.1 µM), inactives show at the highest dose activity, positive = re-replication, most hits filed as activators | hit rate 2.9% among 350,000 | AID 624296; also: % of control where 0% means no effect; nearly all actives have a fitted effect of over 50% in size
Gal4-VP16 FLuc – inhibits Gal4-VP16 luciferase reporter, ROR gamma counter-screen. Drosophila S2 Gal4-VP16 UAS-luciferase, luminescence, 20 h. Potency, µM (top dose mostly 53.6 µM), without a hit: at the top dose activity, negative = inhibition, hits mostly inhibitors. hit rate 3.5% among 310,000;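 also: Gal4-VP16 expression switched on by copper sulfate through the metallothionein promoter; % is scaled to controls: 0 for no effect and ±100 for the full control effect; nearly all actives have a fitted effect of over 50% in size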
SW480 rereplic – inducers of DNA re-replication in SW480 colon cancer cells. SW480 DNA re-replication, Hoechst DNA content imaging, 48 h. Potency, µM (top dose mostly 46.1 µM), for the others: top-dose re-replication activation, actives largely listed as activators. hit rate 1.8% among 340,000; also: % of control where 0% means no effect; nearly all actives have a fitted effect of over 55% in size
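Image-based DNA-content assay: after two days of treatment, nuclei were labelled with the DNA dye Hoechst and imaged, and hits were compounds raising the count of nuclei showing high fluorescence intensity.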
RORg inh – inhibitors of mouse ROR gamma transcriptional activity | P51450 | Drosophila S2 Gal4-RORgamma UAS-luciferase reporter, 20 h | hit rate 5.4% among 310,000 | Potency, µM (highest dose often 53.6 µM), inactives show top-dose activity change, negative = inhibition, actives largely listed as inhibitors; also: % is scaled to controls: 0 for no effect and ±100 for the full control effect; nearly all actives have a fitted effect of over 60% in size
Target sequence (P51450 whole entry, looked up, the tested form may be a part): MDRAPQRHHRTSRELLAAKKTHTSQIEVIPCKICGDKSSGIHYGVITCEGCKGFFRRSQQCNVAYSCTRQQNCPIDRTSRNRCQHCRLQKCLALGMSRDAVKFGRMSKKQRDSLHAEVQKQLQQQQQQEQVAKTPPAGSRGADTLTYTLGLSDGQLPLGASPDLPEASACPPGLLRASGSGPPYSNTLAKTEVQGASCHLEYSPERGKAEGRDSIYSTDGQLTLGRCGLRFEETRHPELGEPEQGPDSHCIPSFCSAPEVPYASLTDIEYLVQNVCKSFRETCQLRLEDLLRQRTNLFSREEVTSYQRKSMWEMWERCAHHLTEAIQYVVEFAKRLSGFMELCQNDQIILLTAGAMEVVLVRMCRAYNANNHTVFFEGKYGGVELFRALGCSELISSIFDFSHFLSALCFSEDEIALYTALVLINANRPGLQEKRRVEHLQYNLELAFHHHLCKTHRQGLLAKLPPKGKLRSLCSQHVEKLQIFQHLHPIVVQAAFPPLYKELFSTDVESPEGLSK
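In this cell-based reporter format, copper sulfate (700 uM final) drives Gal4–ROR gamma fusion expression from a metallothionein promoter in Drosophila Schneider cells; compounds preincubated 1 hr, reporter read after 20 hr at ambient temperature.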
ELG1 repair inh – ELG1-dependent DNA repair inhibition; hit rate 2.3% among 330,000; HEK293T ELG1-luciferase reporter, luminescence, 16 h; DNA damage induced by 5-fluorouridine; Potency, µM (top dose mostly 46.1 µM), for inactives: top-dose activity change, negative = inhibition, usual class: inhibitors; also: % is scaled to controls: 0 for no effect and ±100 for the full control effect; nearly all actives have a fitted effect of over 55% in size
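Cells (2,000 per well) received 5-fluorouridine plus test compound or DMSO and were incubated 16 hr at 37 °C, 5% CO2. Luciferase activity was read by luminescence 30 min after ONE-Glo addition; signal suppression marked inhibition of damage-induced ELG1 function.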
* = called active by the depositor; ! = not confirmed by another sample; [ ] = another dose, or the depositor's remark. Calls follow the shape of the dose curve; as a rule, active = well fitted curve in the direction sought with a large enough effect; inconclusive = small, poorly fitted or top-dose-only effect, or another doubt; inactive = no such curve, though single readings can be large; an effect the other way counts as inactive or inconclusive. Potency is read from the fitted curve at half-maximal effect.

How did O=C(c1ccc(F)cc1)N1CCN=C1c1ccccc1 do in these assays?
MCF10A rereplic: inconclusive; Gal4-VP16 FLuc: -16.6%; SW480 rereplic: 13µM*; RORg inh: 13.5%; ELG1 repair inh: -20.8%

How did O=C(NCc1ccc(F)cc1)c1cc2sccc2n1Cc1ccc(F)cc1 do in these assays?
Gal4-VP16 FLuc: 2.3%; RORg inh: inconclusive; ELG1 repair inh: inconclusive

Results for COC(=O)Sc1nnc(-c2ccc(Br)cc2)o1 ?
Gal4-VP16 FLuc: 6.8%; RORg inh: 17.8µM*; ELG1 repair inh: -1.5%

How did O=c1nc(Nc2ccccc2)oc2ccccc12 do in these assays?
MCF10A rereplic: 0.0%; Gal4-VP16 FLuc: -2.8%; SW480 rereplic: 2.4%; RORg inh: 0.2%; ELG1 repair inh: inconclusive

How did O=C(CN1C(=O)c2cccc3cccc1c23)N1CCN(c2ccccc2)CC1 do in these assays?
MCF10A rereplic: 23.1µM*; Gal4-VP16 FLuc: 6.6%[0.365 µM]; SW480 rereplic: inconclusive; RORg inh: 0.9%; ELG1 repair inh: 28.3%

How did N#C/C(=C\c1cn(CC(=O)N2CCCCC2)c2ccccc12)C(=O)NCc1ccc2c(c1)OCO2 do in these assays?
MCF10A rereplic: 0.7%; Gal4-VP16 FLuc: -4.8%; SW480 rereplic: 1.64µM*; RORg inh: -3.2%; ELG1 repair inh: 0.8%

How did CCOC(=O)c1c(/N=C/N(C)C)sc(/C=N/Nc2ccccc2)c1-c1ccccc1 do in these assays?
MCF10A rereplic: 20.6µM*; Gal4-VP16 FLuc: -15.6%; SW480 rereplic: inconclusive; RORg inh: -11.3%; ELG1 repair inh: -9.8%

What do the screens show for `Cc1ccc(-n2nnnc2SCC(=O)NNC(=O)c2ccco2)c(C)c1`?
MCF10A rereplic: 20.6µM*; Gal4-VP16 FLuc: -3.3%; SW480 rereplic: -15.3%; RORg inh: 2.2%; ELG1 repair inh: 1.0%

What do the screens show for `N/C(=N\OC(=O)c1ccccc1)c1ccncc1`?
MCF10A rereplic: -1.9%; Gal4-VP16 FLuc: inconclusive; SW480 rereplic: -16.9%; RORg inh: 22.9%; ELG1 repair inh: inconclusive

How did Cc1cc(NS(=O)(=O)c2ccc(NC(=O)C(C)Oc3cc(C)c(Cl)c(C)c3)cc2)no1 (stereo unspecified) do in these assays?
MCF10A rereplic: inconclusive; Gal4-VP16 FLuc: -17.2%; SW480 rereplic: -38.2%; RORg inh: inconclusive; ELG1 repair inh: 10.0%

Results for O=C(/C=C/Nc1nccs1)C(F)(F)Cl ?
MCF10A rereplic: 3.1%; Gal4-VP16 FLuc: 2.0%[10 µM]; SW480 rereplic: 5.4%; RORg inh: -0.2%; ELG1 repair inh: -2.3%

What do the screens show for `CC(C)C(=O)NC(c1cccs1)c1cc([N+](=O)[O-])c2cccnc2c1O` (stereo unspecified)?
MCF10A rereplic: inconclusive; Gal4-VP16 FLuc: 3.55µM*; SW480 rereplic: inconclusive; RORg inh: 3.16µM*; ELG1 repair inh: -26.3%

Results for CCOC(=O)CCc1c(C)nc(-n2[nH]c(C)c(CCO)c2=O)[nH]c1=O ?
MCF10A rereplic: -0.3%; Gal4-VP16 FLuc: 5.1%; SW480 rereplic: -0.4%; RORg inh: -34.7%; ELG1 repair inh: 10.7%

What do the screens show for `O=C(O)c1ccc(C=C(c2nc3ccccc3s2)c2nc3ccccc3s2)cc1`?
MCF10A rereplic: 18.4µM*; Gal4-VP16 FLuc: -5.0%; SW480 rereplic: 6.3%; RORg inh: -31.6%; ELG1 repair inh: -1.1%

Results for Cc1ccc(CNC(=O)COC(=O)CCCOc2ccc(Cl)cc2Cl)cc1 ?
MCF10A rereplic: 10.0%; Gal4-VP16 FLuc: inconclusive; SW480 rereplic: 22.9%; RORg inh: -25.4%; ELG1 repair inh: 25.4%

How did CCSc1nnc(NC(=O)Cc2ccc(OC)c(OC)c2)s1 do in these assays?
MCF10A rereplic: 0.9%; Gal4-VP16 FLuc: -2.8%; SW480 rereplic: -8.8%; RORg inh: 18.0%; ELG1 repair inh: -1.8%

Results for CC(Oc1ccc(Cl)cc1)C(=O)N/N=C/c1ccsc1 (stereo unspecified) ?
MCF10A rereplic: 9.7%; Gal4-VP16 FLuc: inconclusive; SW480 rereplic: -1.4%; RORg inh: 11.2µM*; ELG1 repair inh: -6.8%

What do the screens show for `COc1cc2c(cc1OC)-c1c(oc3cc(O)cc(O)c3c1=O)CO2`?
Gal4-VP16 FLuc: 20µM*; RORg inh: inconclusive

Results for CCOc1ccc(CN2CCNC(=O)C2CC(=O)NCC2CCOCC2)cc1 (stereo unspecified) ?
MCF10A rereplic: 0.0%; Gal4-VP16 FLuc: -11.1%; SW480 rereplic: 0.3%; RORg inh: -11.4%; ELG1 repair inh: 2.1%

What do the screens show for `CCOc1ccccc1CNS(=O)(=O)c1ccc(-c2cnc(C3CC3)o2)cc1`?
MCF10A rereplic: 1.3µM*; Gal4-VP16 FLuc: inconclusive; SW480 rereplic: inconclusive; RORg inh: 15.0%; ELG1 repair inh: -15.1%

What do the screens show for `O=C(CCCN1C(=O)/C(=C\c2ccccc2)SC1=S)Nc1ccc(O)cc1`?
MCF10A rereplic: inconclusive; Gal4-VP16 FLuc: 1.78µM*; SW480 rereplic: inconclusive; RORg inh: 2µM*; ELG1 repair inh: inconclusive

How did COCCN(C(=S)Nc1ccc(C)cc1)C(C)c1ccco1 (stereo unspecified) do in these assays?
MCF10A rereplic: -0.1%; Gal4-VP16 FLuc: -14.4%; SW480 rereplic: -0.5%; RORg inh: inconclusive; ELG1 repair inh: 24.1%

What do the screens show for `O=C1c2ccccc2/C(=C\c2ccc(Br)s2)N1c1ccccc1`?
MCF10A rereplic: 3.1%; SW480 rereplic: 0.5%; ELG1 repair inh: inconclusive

How did O=C(c1ccc([N+](=O)[O-])s1)N1CCc2ccccc21 do in these assays?
MCF10A rereplic: -0.1%; Gal4-VP16 FLuc: -0.5%; SW480 rereplic: -13.2%; RORg inh: -0.3%; ELG1 repair inh: inconclusive

Results for CC(C)[C@@H](CC(=O)N[C@@H]1CCNC[C@H]1C(=O)N[C@H](CC(=O)N[C@@H](CCC(=O)O)CC(=O)O)Cc1ccccc1)NC(=O)C[C@H](Cc1c[nH]c2ccccc12)NC(=O)[C@@H]1CCCC[C@H]1N ?
Gal4-VP16 FLuc: -7.3%; RORg inh: 9.6%

Results for CCOC(=O)C1CCCN(CCC(=O)Nc2ccc(Br)cc2)C1 (stereo unspecified) ?
MCF10A rereplic: -0.7%; Gal4-VP16 FLuc: -1.5%; SW480 rereplic: -7.2%; RORg inh: -7.0%; ELG1 repair inh: -0.6%

What do the screens show for `CCNC(=S)N(CCc1c(C)[nH]c2ccc(Cl)cc12)Cc1ccco1`?
MCF10A rereplic: inconclusive; Gal4-VP16 FLuc: inconclusive; SW480 rereplic: 18.4µM*; RORg inh: inconclusive; ELG1 repair inh: -18.2%

What do the screens show for `O=C(CCc1nnc(Cc2ccc3c(c2)OCO3)o1)NCc1nc2ccccc2s1`?
MCF10A rereplic: 5.9%; Gal4-VP16 FLuc: -2.6%; SW480 rereplic: -1.5%; RORg inh: -12.9%; ELG1 repair inh: inconclusive

What do the screens show for `CC(C)(C)c1ccc(-n2ncc3c2CCCC3NC(=O)CN2CCOC2=O)cc1` (stereo unspecified)?
MCF10A rereplic: 28.4%; Gal4-VP16 FLuc: 12.6µM*; SW480 rereplic: 7.8%; RORg inh: -2.6%; ELG1 repair inh: -3.4%

Results for COC(C(=O)C(O)C(C)O)C1Cc2cc3cc(OC4CC(OC5CC(O)C(O)C(C)O5)C(O)C(C)O4)c(C)c(O)c3c(O)c2C(=O)C1OC1CC(OC2CC(OC3CC(C)(O)C(O)C(C)O3)C(O)C(C)O2)C(O)C(C)O1 (stereo unspecified) ?
MCF10A rereplic: inconclusive; Gal4-VP16 FLuc: 0.794µM*; SW480 rereplic: -23.2%; RORg inh: 0.708µM*

Screening results deposited in PubChem BioAssay by National Center for Advancing Translational Sciences (NCATS).
